DT40 TDP1 CPT: DT40-hTDP1 cell growth loss with CPT | chicken DT40 Tdp1-/-;hTDP1 cells + 20 nM CPT, ATP luminescence, 48 h | Potency, µM (titrated, usually from 46.2 µM), without a hit: at the top dose activity change, negative = growth inhibition, most hits filed as inhibitors | 420,000 tested, 12% active | AID 686979; further: potency means the concentration at half of the fitted maximal effect; on the % scale 0 is the no-effect control and ±100 the full control effect; nearly all actives have a fitted effect of over 55% in size
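Chicken DT40 Tdp1-/- cells complemented with human TDP1, 400 cells/well, exposed to compounds plus 20 nM camptothecin for at least 48 h at 37 C; viability read as ATP content by CellTiter-Glo luminescence.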
DRD3 agonist: agonists of human D3 dopamine receptor; D3R DiscoveRx beta-arrestin cells, luminescence, 90 min; max activation, %; 410,000 tested, 0.58% active; AID 652048; in the data active means max activation above about 30%; further: 0% is about no effect
Target sequence (P35462 whole entry, looked up): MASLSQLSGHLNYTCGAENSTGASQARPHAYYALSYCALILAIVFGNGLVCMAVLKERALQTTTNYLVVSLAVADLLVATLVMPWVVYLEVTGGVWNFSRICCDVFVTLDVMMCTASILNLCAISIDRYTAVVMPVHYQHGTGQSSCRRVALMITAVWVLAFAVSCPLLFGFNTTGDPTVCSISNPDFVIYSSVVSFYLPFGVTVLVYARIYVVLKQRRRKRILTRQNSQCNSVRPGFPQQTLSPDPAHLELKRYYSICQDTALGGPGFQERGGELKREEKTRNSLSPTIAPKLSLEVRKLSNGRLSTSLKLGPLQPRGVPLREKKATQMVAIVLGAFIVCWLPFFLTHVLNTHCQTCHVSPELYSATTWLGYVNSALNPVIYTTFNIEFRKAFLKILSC
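Agonist mode: compounds and dopamine controls were applied to plated cells for 90 min at 37 degrees C after an overnight attachment at 1500 cells/well. Luminescent read-out followed 30 - 60 minutes at room temperature with DiscoveRx detection reagent.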
TDP1 cell noCPT: qHTS for Inhibitors of human tyrosyl-DNA phosphodiesterase 1 (TDP1): qHTS in cells in absence of CPT | DT40 Tdp1-/- hTDP1 cells, no CPT, ATP luminescence, 48 h | Potency, µM (series often up to 46.2 µM), for inactives: top-dose activity change, negative = growth inhibition, hits mostly inhibitors | 420,000 tested, 15% active | AID 686978, 2013; further: potency means the concentration at half of the fitted maximal effect; on the % scale 0 is the no-effect control and ±100 the full control effect; nearly all actives have a fitted effect of over 55% in size
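Chicken DT40 Tdp1-/- cells stably complemented with human TDP1 were seeded at 400 cells/well with DMSO in place of 20 nM camptothecin. After compound pinning, cells grew at least 48 hr at 37 °C; viability read by CellTiter-Glo luminescence.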
ClpP mod: qHTS Assay for Activators of ClpP. 340,000 tested, 1.9% active. purified B. subtilis ClpP, FRET peptide cleavage, 20 min. AID 651965, 2013. Potency, µM (series often up to 57.5 µM), for the others: top-dose activity change, negative = active; active means well fitted falling curve with a large enough effect; inconclusive means small, poorly fitted or top-dose-only effect; inactive means no such curve, though single readings can be large or run the other way; further: potency means the concentration at half of the fitted maximal effect; the source files actives as falling curves though it sought activators and does not explain the sign; nearly all actives have a fitted effect of over 65% in size
Target sequence (P80244 whole entry, looked up): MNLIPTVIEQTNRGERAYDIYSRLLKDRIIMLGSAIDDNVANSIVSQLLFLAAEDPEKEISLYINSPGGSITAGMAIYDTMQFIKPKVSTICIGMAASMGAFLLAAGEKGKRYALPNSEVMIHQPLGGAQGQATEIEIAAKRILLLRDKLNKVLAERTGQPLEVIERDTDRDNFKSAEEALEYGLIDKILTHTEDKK
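ClpP 10 microg/mL final, pH 8 Tris/KCl buffer with BSA, glycerol, Tween-20; compound pinned in; FRET-FV substrate; RT 20 min; Ex320/Em430; ΔFRET vs ADEP 5.8 microM, DMSO, no enzyme.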
IL1B secr inh: inhibitors of inflammasome signaling (IL-1 beta secretion); THP-1 LPS/ATP IL-1B secretion, AlphaLISA, 16 h; active compounds read low; 360,000 tested, 4.7% active; activity change, % at 57.5 µM; in the data active means activity change below about -50%; inconclusive means mostly about -30% to -49%; further: on the % scale 0 is the no-effect control and ±100 the full control effect
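Secreted IL-1B measured by AlphaLISA bead assay after 16 h compound exposure of THP-1 cells; compounds (final up to 57.5 uM) added 1 h before LPS (250 ng/mL) and ATP (1.25 mM) stimulation; lower signal means less secretion.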
DRD3 antagonist: D3 dopamine receptor (human) antagonism | P35462 | D3R cells, DiscoveRx beta-arrestin luminescence, antagonist mode; active compounds read low | max response, negative = inhibition, % | 360,000 tested, 2.5% active; in the data active means max response below about -50%; inconclusive means no clear call, values can overlap the other calls; further: on the % scale 0 is the no-effect control and ±100 the full control effect
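Cells plated overnight at 1500 cells/well, then exposed to library compounds with dopamine controls for 90 minutes at 37 degrees C. DiscoveRx reagent added for 30–60 minutes at room temperature; luminescence read, quantitative HTS format.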
An asterisk follows results filed as active. A selection: hits, their analogues and other compounds. The true share with any hit is near 21%. Unless noted, the call rests on the fitted dose curve; in most records, active means well fitted inhibition curve with a large enough effect; inconclusive means small, poorly fitted or top-dose-only effect; inactive means flat fitted curve, though single readings scatter.

`Cc1ccc(S(=O)(=O)N(CC(=O)NCCSc2ccccn2)c2ccc(C)c(C)c2)cc1` gave DT40 TDP1 CPT inconclusive, DRD3 agonist 2.9, TDP1 cell noCPT inconclusive, ClpP mod -0.8%, IL1B secr inh -53.4* and DRD3 antagonist 4.9.
Screening CCC(C)c1ccccc1N1CC(C(=O)Nc2ccc(S(=O)(=O)N3CCOCC3)cc2)CC1=O (stereo unspecified) returned DT40 TDP1 CPT 23.1µM*, DRD3 agonist 0.9, TDP1 cell noCPT 23.1µM*, ClpP mod -1.2%, IL1B secr inh -8.6 and DRD3 antagonist 15.5.
For CC1(C)CC2CC(C)(CN2C(=O)c2cccs2)C1 (stereo unspecified) the results were DT40 TDP1 CPT inconclusive, DRD3 agonist -5.5, TDP1 cell noCPT 8.2µM*, ClpP mod 1.4%, IL1B secr inh 26.8 and DRD3 antagonist 9.6.
Screening COc1cc(C(=O)Nc2ccc3ccccc3c2)cc(OC)c1OC returned DT40 TDP1 CPT inconclusive, DRD3 agonist -6.0, TDP1 cell noCPT 0.651µM*, IL1B secr inh 3.5 and DRD3 antagonist -14.6.
Screening CCc1ccc2c(c1)C(c1ccc([N+](=O)[O-])cc1)=NNC(c1ccc(F)cc1)=N2 returned DT40 TDP1 CPT 20.6µM*, DRD3 agonist -1.6, TDP1 cell noCPT inconclusive, ClpP mod 0.7%, IL1B secr inh -53.1* and DRD3 antagonist -26.4.
For Cc1ccc(C(=O)C[n+]2cccc3cccc(O)c32)cc1 the results were DT40 TDP1 CPT inconclusive, TDP1 cell noCPT inconclusive and ClpP mod -3.6%.
For COc1cccc(CNC(=O)CCC2CCCN(Cc3cc4ccccc4o3)C2)c1 (stereo unspecified) the results were DT40 TDP1 CPT 18.4µM*, DRD3 agonist -15.0, TDP1 cell noCPT 25.9µM*, IL1B secr inh -60.0* and DRD3 antagonist -70.9*.
Screening CCOc1ccc(N(CC(=O)NC2CCCC2)S(=O)(=O)c2c(C)noc2C)cc1 returned DT40 TDP1 CPT -28.7%, DRD3 agonist -0.6, TDP1 cell noCPT -26.9%, ClpP mod 2.0%, IL1B secr inh -2.4 and DRD3 antagonist inconclusive.
Cc1c(C(=O)N(Cc2nnc(-c3ccccc3Cl)o2)C2CC2)oc2ccccc12 was read as DT40 TDP1 CPT 16.4µM*, DRD3 agonist -2.2, TDP1 cell noCPT inconclusive, ClpP mod -4.8%, IL1B secr inh 21.3 and DRD3 antagonist 3.7.
`Cc1cccc(NCc2ccccc2O)c1C` gave DT40 TDP1 CPT -6.2%, DRD3 agonist -5.2, TDP1 cell noCPT -17.4%, ClpP mod -0.7%, IL1B secr inh 0.5 and DRD3 antagonist -4.3.
`COCCNc1nnc(SCC(=O)NC(=O)c2ccccc2)s1` gave DT40 TDP1 CPT 6.6%, DRD3 agonist 2.5, TDP1 cell noCPT 2.6%, IL1B secr inh 8.0 and DRD3 antagonist 3.5.
Screening COc1ccc(NC(=O)COC(=O)CNC(=O)COc2ccccc2)cc1OC returned DT40 TDP1 CPT -16.1%, DRD3 agonist 3.8, TDP1 cell noCPT inconclusive, ClpP mod -3.5%, IL1B secr inh -0.2 and DRD3 antagonist -3.6.
`O=C(NC(=S)Nc1ccc2nc[nH]c2c1)c1ccccc1` gave DT40 TDP1 CPT -5.0%, DRD3 agonist -1.9, TDP1 cell noCPT 1.6%, ClpP mod -1.0%, IL1B secr inh -15.2 and DRD3 antagonist 4.4.
`COc1cc(NC(=O)CSc2nc3ccccc3n2-c2ccccc2)c(C)cc1[N+](=O)[O-]` gave DT40 TDP1 CPT inconclusive, DRD3 agonist -3.2, TDP1 cell noCPT inconclusive, ClpP mod 1.8%, IL1B secr inh 3.0 and DRD3 antagonist 4.7.
For CCCCOC(=O)CSc1nc2c(c(=O)[nH]c(=O)n2C)n1C/C=C(\C)Cl the results were DT40 TDP1 CPT inconclusive, DRD3 agonist 0.2, TDP1 cell noCPT 16.4µM*, ClpP mod 1.4%, IL1B secr inh 19.6 and DRD3 antagonist 13.1.
For COc1ccc(NC(=O)CNc2ccccc2N2CCCC2=O)cc1S(=O)(=O)N1CCOCC1 the results were DT40 TDP1 CPT -0.8%, DRD3 agonist 1.6, TDP1 cell noCPT 4.8%, ClpP mod -0.5%, IL1B secr inh 6.3 and DRD3 antagonist -7.5.
`CCOc1ccc(CNC(=O)CCS(=O)(=O)Cc2ccccc2C)cc1OC` gave DT40 TDP1 CPT -0.2%, DRD3 agonist 2.2, TDP1 cell noCPT -9.1%, ClpP mod 1.9%, IL1B secr inh 7.5 and DRD3 antagonist -9.4.
Screening Oc1ccc(C2C[C@H]3CC[C@@H]2C3)cc1O (stereo partly specified) returned DT40 TDP1 CPT 11.6µM*, DRD3 agonist 5.8, TDP1 cell noCPT inconclusive, ClpP mod 2.2%, IL1B secr inh -23.0 and DRD3 antagonist 8.9.
`Cc1cccc(C)c1C(OCCN(C)C)C1CCCCC1` (stereo unspecified) gave DT40 TDP1 CPT 18.4µM*, DRD3 agonist 16.5, TDP1 cell noCPT inconclusive, ClpP mod 0.9%, IL1B secr inh -8.2 and DRD3 antagonist -89.3*.
c1ccc(CNc2ncnc3sc4c(c23)CCCC4)nc1 was read as DT40 TDP1 CPT 16.4µM*, DRD3 agonist 5.0, TDP1 cell noCPT 23.1µM*, ClpP mod 2.5%, IL1B secr inh -12.1 and DRD3 antagonist 9.4.
CC(c1cccs1)N(C)Cc1nc(CCc2ccccc2)no1 (stereo unspecified) was read as DT40 TDP1 CPT -2.8%, DRD3 agonist 0.0, TDP1 cell noCPT 2.4%, ClpP mod -0.1%, IL1B secr inh 60.7 and DRD3 antagonist 1.6.
For CN(C)C(=O)Cn1cnc2c(cnn2-c2ccc(F)cc2)c1=O the results were DT40 TDP1 CPT -0.1%, DRD3 agonist -1.8, TDP1 cell noCPT 0.9%, ClpP mod -17.9%, IL1B secr inh 10.9 and DRD3 antagonist 4.4.
`COc1ccc(C2C(=O)N(C3CCC(C)CC3)CC(=O)N2CCc2ccccc2)cc1OC` (stereo unspecified) gave DT40 TDP1 CPT inconclusive, DRD3 agonist 1.8, TDP1 cell noCPT inconclusive and ClpP mod -2.5%.
`O=C(CC1C(=O)CCCC1=O)c1ccccc1` gave DT40 TDP1 CPT 13µM*, DRD3 agonist 4.6, TDP1 cell noCPT inconclusive, IL1B secr inh -204.3* and DRD3 antagonist 7.1.
For CN(C)c1ccc(Nc2ncnc3sc4c(c23)CCCC4)cc1 the results were DT40 TDP1 CPT inconclusive, DRD3 agonist -0.6, TDP1 cell noCPT 23.1µM* and ClpP mod -0.9%.
Screening C=C1C(=O)OC2C1CCC(C)=C1C(=O)C3OC3(C)C12 (stereo unspecified) returned DT40 TDP1 CPT 0.058µM*, DRD3 agonist -58.3, TDP1 cell noCPT 0.184µM*, ClpP mod 0.2%, IL1B secr inh -104.5* and DRD3 antagonist -129.0*.

High-throughput results from PubChem.
